# ChEMBL document CHEMBL1961873, “Compounds: GSK PKIS; Assays: Nanosyn kinase panel” (2012)
# What was measured:
# [1] = system: Epidermal growth factor receptor (Homo sapiens), P00533 [T790M]; conditions: at 1 µM
# [2] = system: Epidermal growth factor receptor (Homo sapiens), P00533 [L858R,T790M]; conditions: at 0.1 µM
# [3] = system: Epidermal growth factor receptor (Homo sapiens), P00533 [L858R,T790M]; conditions: at 1 µM
# [4] = target: Ephrin type-A receptor 2 (Homo sapiens) (UniProt P29317); conditions: at 0.1 µM
# [5] = target: Ephrin type-A receptor 2 (Homo sapiens) (UniProt P29317); conditions: at 1 µM
# [6] = target: T1, Ephrin type-A receptor 3 (Homo sapiens) (UniProt P29320); conditions: at 0.1 µM
# T1 sequence (whole entry): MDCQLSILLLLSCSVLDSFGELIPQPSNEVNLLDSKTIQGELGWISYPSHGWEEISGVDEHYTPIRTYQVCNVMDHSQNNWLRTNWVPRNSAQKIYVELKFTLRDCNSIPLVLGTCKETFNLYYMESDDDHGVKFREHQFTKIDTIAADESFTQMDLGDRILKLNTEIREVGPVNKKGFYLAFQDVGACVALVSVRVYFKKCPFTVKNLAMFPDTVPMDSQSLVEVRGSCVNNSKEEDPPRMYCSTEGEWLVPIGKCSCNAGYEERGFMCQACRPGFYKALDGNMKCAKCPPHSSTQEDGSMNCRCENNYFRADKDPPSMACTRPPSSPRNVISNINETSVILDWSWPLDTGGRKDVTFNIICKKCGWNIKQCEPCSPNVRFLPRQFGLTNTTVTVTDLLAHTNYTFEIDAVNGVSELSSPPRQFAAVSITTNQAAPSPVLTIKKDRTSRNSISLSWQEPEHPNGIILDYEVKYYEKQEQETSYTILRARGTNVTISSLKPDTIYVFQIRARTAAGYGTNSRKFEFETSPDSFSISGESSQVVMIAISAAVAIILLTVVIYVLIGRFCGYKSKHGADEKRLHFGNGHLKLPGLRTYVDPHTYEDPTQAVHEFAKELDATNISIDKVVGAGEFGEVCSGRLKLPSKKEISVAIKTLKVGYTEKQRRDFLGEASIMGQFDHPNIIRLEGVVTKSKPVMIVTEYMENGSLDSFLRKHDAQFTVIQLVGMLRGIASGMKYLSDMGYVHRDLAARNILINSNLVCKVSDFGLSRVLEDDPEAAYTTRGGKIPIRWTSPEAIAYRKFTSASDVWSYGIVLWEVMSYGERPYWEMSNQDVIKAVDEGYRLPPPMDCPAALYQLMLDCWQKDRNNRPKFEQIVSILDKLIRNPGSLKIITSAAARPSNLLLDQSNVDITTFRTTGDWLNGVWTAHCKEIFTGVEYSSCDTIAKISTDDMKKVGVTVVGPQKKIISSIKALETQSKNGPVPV
# [7] = target: T1, Ephrin type-A receptor 3 (Homo sapiens); conditions: at 1 µM
# [8] = target: Ephrin type-A receptor 4 (Homo sapiens) (UniProt P54764); conditions: at 0.1 µM
# [9] = target: Ephrin type-A receptor 4 (Homo sapiens) (UniProt P54764); conditions: at 1 µM
# [10] = target: T2, Ephrin type-B receptor 2 (Homo sapiens) (UniProt P29323); conditions: at 0.1 µM
# T2 sequence (whole entry): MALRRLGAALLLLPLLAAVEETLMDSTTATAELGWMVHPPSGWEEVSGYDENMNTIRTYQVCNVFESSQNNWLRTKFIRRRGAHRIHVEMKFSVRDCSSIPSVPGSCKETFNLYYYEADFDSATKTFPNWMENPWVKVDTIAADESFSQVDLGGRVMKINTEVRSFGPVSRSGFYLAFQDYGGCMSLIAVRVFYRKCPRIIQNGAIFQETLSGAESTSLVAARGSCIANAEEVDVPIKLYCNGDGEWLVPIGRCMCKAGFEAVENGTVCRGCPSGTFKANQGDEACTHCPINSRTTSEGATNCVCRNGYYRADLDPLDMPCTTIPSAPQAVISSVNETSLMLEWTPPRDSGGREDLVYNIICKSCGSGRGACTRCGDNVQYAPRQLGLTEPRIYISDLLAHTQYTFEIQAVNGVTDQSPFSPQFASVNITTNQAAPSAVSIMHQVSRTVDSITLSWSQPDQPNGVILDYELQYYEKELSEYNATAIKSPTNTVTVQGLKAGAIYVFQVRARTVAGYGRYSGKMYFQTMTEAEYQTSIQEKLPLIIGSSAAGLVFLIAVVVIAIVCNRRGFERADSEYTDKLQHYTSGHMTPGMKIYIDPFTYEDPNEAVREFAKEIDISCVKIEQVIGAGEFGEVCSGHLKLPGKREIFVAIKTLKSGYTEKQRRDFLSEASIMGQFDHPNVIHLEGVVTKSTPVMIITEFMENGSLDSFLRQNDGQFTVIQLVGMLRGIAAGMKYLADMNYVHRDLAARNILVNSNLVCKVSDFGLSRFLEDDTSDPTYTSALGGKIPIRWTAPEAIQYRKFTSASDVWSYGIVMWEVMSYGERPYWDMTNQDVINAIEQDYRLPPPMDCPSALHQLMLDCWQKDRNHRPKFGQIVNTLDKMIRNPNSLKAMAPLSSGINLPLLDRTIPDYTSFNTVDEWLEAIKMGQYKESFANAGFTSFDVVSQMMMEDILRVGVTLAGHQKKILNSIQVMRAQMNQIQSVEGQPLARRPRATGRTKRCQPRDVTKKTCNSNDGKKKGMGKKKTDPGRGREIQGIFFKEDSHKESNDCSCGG
# [11] = target: T2, Ephrin type-B receptor 2 (Homo sapiens); conditions: at 1 µM
# [12] = target: T3, Ephrin type-B receptor 3 (Homo sapiens) (UniProt P54753); conditions: at 0.1 µM
# T3 sequence (whole entry): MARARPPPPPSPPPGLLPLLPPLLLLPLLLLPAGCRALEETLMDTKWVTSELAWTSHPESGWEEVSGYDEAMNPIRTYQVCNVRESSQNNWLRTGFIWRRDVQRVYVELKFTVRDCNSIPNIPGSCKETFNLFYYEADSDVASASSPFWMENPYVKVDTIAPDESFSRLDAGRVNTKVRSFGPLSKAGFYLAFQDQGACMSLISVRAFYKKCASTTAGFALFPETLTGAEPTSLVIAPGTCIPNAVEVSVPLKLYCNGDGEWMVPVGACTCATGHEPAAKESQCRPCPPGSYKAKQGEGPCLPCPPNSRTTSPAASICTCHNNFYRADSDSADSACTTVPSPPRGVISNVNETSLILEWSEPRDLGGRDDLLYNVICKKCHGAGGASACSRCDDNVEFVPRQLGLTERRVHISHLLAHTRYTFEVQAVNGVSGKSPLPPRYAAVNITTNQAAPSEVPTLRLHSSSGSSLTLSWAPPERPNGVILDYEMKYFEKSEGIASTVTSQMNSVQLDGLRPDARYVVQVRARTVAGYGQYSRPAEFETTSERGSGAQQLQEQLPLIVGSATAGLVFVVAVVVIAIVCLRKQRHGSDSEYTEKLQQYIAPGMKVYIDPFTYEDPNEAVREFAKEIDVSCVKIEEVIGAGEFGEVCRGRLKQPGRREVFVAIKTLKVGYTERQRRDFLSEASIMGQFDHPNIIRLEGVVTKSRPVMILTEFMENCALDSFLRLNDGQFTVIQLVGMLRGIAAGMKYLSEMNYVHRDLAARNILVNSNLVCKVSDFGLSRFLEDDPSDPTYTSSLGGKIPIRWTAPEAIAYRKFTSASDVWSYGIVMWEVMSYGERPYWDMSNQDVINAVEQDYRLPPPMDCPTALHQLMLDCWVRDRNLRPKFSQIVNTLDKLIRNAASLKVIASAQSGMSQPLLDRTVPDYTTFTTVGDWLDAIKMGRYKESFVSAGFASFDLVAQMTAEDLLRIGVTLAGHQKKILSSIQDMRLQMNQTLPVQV
# [13] = target: T3, Ephrin type-B receptor 3 (Homo sapiens); conditions: at 1 µM
# [14] = target: T4, Ephrin type-B receptor 4 (Homo sapiens) (UniProt P54760); conditions: at 0.1 µM
# T4 sequence (whole entry): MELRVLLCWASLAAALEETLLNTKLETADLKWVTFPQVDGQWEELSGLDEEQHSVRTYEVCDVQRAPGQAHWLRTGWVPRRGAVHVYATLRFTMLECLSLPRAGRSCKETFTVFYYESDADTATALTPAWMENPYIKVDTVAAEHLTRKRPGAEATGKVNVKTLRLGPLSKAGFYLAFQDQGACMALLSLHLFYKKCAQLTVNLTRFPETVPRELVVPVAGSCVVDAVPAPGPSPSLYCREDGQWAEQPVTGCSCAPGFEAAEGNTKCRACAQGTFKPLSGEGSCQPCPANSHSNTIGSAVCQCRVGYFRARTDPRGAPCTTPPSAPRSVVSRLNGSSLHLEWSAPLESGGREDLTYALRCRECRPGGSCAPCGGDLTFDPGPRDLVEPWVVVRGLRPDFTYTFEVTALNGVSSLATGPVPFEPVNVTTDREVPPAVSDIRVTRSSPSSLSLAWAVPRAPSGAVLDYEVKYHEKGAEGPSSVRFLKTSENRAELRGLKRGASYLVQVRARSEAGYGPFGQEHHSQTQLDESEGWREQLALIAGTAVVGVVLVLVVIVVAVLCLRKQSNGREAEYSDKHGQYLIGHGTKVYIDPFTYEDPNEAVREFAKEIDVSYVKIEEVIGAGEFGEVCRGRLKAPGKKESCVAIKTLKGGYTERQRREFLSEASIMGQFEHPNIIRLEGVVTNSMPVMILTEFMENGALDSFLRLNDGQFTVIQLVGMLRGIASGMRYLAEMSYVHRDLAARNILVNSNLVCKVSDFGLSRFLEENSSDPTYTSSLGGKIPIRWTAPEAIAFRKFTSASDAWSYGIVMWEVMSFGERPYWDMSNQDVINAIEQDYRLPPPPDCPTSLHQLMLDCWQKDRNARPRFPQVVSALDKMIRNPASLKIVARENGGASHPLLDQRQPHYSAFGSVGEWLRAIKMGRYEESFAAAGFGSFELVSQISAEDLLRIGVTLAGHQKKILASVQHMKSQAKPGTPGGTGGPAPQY
# [15] = target: T4, Ephrin type-B receptor 4 (Homo sapiens); conditions: at 1 µM
# [16] = target: Receptor tyrosine-protein kinase erbB-2 (Homo sapiens) (UniProt P04626); conditions: at 0.1 µM
# [17] = target: Receptor tyrosine-protein kinase erbB-2 (Homo sapiens) (UniProt P04626); conditions: at 1 µM
# [18] = target: Receptor tyrosine-protein kinase erbB-4 (Homo sapiens) (UniProt Q15303); conditions: at 0.1 µM
# [19] = target: Receptor tyrosine-protein kinase erbB-4 (Homo sapiens) (UniProt Q15303); conditions: at 1 µM
# [20] = target: Tyrosine-protein kinase Fer (Homo sapiens) (UniProt P16591); conditions: at 0.1 µM;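 further: reported figures are averaged percent inhibition of FER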
# Chain of Tyrosine-protein kinase Fer (Homo sapiens) (P16591 whole entry, looked up): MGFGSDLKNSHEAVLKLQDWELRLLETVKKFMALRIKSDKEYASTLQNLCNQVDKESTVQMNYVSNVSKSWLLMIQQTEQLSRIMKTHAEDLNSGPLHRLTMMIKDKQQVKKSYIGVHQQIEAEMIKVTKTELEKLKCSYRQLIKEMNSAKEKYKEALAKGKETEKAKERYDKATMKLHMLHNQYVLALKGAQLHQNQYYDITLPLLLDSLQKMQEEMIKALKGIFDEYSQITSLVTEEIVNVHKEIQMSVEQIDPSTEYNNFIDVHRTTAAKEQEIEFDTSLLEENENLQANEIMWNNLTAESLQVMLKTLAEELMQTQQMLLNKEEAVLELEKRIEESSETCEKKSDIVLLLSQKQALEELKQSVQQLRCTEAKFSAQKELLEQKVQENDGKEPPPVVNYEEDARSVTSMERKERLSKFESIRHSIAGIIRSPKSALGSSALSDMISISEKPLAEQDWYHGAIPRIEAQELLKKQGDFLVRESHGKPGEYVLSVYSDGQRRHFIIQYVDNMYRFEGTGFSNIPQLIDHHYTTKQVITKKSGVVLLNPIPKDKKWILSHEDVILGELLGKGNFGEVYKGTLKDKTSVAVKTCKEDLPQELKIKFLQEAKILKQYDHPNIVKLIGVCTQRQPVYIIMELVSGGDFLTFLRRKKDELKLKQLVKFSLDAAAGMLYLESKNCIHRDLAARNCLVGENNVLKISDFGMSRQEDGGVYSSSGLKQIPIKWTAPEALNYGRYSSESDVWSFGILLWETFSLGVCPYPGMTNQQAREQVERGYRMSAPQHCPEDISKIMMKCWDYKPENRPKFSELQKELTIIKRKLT
# Chain of Ephrin type-A receptor 2 (Homo sapiens) (P29317 whole entry): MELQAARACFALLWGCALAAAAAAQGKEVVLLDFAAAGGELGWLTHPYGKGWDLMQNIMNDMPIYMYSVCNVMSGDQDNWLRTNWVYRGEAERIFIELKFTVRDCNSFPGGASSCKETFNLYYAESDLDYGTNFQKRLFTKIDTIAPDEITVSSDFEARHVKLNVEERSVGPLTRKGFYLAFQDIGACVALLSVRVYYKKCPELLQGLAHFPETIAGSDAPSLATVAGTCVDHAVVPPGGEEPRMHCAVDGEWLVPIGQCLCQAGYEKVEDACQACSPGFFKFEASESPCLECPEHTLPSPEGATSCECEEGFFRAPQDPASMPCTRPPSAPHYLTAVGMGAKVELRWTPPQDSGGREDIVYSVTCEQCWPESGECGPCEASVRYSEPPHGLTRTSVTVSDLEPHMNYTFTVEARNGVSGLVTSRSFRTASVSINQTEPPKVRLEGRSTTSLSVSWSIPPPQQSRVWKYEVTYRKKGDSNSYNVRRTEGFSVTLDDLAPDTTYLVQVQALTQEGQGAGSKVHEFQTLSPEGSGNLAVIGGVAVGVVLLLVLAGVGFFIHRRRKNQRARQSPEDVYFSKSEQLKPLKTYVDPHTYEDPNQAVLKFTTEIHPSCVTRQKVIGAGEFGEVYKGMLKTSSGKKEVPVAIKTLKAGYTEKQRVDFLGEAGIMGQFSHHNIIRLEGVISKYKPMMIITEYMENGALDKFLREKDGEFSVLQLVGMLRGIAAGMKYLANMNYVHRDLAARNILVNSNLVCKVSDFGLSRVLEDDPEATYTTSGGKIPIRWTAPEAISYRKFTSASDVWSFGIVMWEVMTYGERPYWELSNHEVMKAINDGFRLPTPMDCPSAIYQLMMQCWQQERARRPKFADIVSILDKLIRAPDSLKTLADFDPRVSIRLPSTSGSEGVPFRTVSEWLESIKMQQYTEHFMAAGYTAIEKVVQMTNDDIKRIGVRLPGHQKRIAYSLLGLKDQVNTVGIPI
# Chain of Ephrin type-A receptor 4 (Homo sapiens) (P54764 whole entry): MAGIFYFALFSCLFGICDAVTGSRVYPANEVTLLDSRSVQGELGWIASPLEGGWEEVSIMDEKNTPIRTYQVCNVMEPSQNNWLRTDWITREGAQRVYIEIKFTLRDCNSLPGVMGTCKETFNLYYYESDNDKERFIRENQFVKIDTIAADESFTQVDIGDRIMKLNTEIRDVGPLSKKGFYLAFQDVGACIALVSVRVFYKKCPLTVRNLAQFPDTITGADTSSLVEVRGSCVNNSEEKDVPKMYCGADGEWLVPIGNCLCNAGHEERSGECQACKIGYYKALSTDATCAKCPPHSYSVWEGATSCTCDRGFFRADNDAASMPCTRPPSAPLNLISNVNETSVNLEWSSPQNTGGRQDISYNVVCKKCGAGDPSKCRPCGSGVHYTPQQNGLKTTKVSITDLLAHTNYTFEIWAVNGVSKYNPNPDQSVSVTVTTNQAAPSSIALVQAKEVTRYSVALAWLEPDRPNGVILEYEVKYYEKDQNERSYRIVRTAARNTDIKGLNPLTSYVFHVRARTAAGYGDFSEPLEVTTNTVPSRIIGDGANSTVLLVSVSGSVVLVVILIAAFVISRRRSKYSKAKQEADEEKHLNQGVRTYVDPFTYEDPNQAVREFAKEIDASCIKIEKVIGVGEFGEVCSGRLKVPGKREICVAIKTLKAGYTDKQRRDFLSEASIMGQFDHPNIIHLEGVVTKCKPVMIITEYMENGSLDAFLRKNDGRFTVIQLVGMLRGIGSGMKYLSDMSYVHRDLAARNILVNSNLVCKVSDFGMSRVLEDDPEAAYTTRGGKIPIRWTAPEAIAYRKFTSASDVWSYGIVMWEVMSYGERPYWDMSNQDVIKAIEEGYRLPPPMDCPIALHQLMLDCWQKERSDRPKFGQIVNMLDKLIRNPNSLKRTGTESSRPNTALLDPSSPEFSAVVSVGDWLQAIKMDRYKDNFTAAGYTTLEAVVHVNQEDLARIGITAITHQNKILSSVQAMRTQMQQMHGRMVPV
# Chain of Epidermal growth factor receptor (Homo sapiens), P00533 [L858R,T790M] (P00533 whole entry T790M/L858R, looked up): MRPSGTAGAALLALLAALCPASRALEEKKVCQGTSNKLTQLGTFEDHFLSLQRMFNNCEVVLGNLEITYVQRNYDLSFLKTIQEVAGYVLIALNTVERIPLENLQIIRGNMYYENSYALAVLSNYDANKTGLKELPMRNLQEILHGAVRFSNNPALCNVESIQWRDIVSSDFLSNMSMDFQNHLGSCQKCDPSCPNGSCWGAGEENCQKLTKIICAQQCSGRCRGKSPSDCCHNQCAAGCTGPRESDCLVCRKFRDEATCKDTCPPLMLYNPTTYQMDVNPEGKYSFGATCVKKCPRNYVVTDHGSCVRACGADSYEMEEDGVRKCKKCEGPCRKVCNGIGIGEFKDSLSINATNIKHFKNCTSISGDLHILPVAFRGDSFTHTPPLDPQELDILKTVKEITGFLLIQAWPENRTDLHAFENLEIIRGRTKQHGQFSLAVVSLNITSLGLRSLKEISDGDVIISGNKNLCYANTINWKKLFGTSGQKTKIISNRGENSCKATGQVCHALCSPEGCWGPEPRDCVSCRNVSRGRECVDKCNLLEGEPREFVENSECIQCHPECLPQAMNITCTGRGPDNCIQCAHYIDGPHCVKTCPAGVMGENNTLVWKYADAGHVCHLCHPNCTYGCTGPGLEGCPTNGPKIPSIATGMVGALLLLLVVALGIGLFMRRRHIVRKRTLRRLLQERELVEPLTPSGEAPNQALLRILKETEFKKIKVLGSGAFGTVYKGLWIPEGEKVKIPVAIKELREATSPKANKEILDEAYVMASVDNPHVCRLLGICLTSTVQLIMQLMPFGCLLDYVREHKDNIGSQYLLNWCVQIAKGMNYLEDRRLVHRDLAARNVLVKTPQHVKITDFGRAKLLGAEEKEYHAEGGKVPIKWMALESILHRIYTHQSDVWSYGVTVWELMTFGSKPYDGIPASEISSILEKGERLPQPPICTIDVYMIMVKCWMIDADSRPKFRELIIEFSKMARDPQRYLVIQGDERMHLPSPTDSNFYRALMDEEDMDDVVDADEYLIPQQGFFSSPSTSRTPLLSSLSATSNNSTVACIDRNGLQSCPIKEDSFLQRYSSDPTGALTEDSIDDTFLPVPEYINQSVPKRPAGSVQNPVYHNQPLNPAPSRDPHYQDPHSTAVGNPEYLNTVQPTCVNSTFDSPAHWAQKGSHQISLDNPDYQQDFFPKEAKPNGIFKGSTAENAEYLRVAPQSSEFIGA
Compound,inhibition [1],inhibition [2],inhibition [3],inhibition [4],inhibition [5],inhibition [6],inhibition [7],inhibition [8],inhibition [9],inhibition [10],inhibition [11],inhibition [12],inhibition [13],inhibition [14],inhibition [15],inhibition [16],inhibition [17],inhibition [18],inhibition [19],inhibition [20]
Fc1ccc(-c2c(-c3ccncc3)nc3n2CCS3)cc1,1.49%,2.41%,2.54%,-5.85%,-4.53%,-0.6%,0.35%,6.26%,8.11%,1.66%,6.7%,1.23%,1.23%,-4.56%,-2.17%,1.03%,0.17%,2.91%,4.97%,0.77%
COc1ccc2ncn(-c3cc(O[C@H](C)c4ccccc4Cl)c(C(N)=O)s3)c2c1,1.63%,1.69%,4.57%,-1.86%,-2.71%,-1.12%,1.39%,6.03%,9.66%,6.75%,12%,0.01%,0.43%,-2.13%,-1.28%,2.78%,2.8%,1.62%,4.43%,2.82%
c1ccc(Oc2ccc(Nc3ncc(-c4ccccc4)o3)cc2)cc1,0.24%,-0.18%,4.16%,-2.63%,-2.48%,2.07%,2.91%,4.49%,4.79%,7.5%,9.65%,2.67%,0.66%,2.42%,0.76%,-0.01%,1.41%,4.29%,5.09%,2.19%
